Data published in PubChem BioAssay (Tox21).
Values joined by “and” are separate entries in the source; they are usually repeats but may differ in a detail not shown here. Identical values can stand only once. Records with an inconclusive call do not appear. Some compounds were tested as several samples or in several runs, with calls that do not always agree. Active and inactive are the calls of the source. Unless noted, calls come from the whole dose curve; as a rule, active = well fitted curve in the direction sought with a large enough effect in the repeat runs; inconclusive = weak or mixed curves; inactive = no such curve, though single readings can be large; an effect the other way counts as inactive or inconclusive.

What was measured:
[1] = qHTS assay to identify small molecule agonists of the estrogen receptor alpha (ER-alpha) signaling pathway in the presence of an antagonist - cell viability counter screen (AID 1259386);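 note: series mostly up to about 92 µM; cells exposed to compounds for 22 h at 37 °C before the viability read; % is set by controls: 0 for no effect and ±100 for the full control effect; nearly all actives have a fitted effect of over 30% in size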
How it was run: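 Cells are starved of estrogens for 5 days in charcoal-stripped serum, seeded for 24hr and co-treated with ICI-182,780 (10.0nM final) and test compounds. After 22hr at 37C, viability is read as CellTiter-Fluor fluorescence.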

[2] = molecular target: Progesterone receptor (Homo sapiens) (UniProt P06401); assay: qHTS assay to identify small molecule agonists of the progesterone receptor (PR) signaling pathway (AID 1346784; calls by dose curve; note: % is set by controls: 0 for no effect and ±100 for the full control effect; nearly all actives have a fitted effect of over 30% in size)
Progesterone receptor (Homo sapiens), sequence (P06401 whole entry, looked up): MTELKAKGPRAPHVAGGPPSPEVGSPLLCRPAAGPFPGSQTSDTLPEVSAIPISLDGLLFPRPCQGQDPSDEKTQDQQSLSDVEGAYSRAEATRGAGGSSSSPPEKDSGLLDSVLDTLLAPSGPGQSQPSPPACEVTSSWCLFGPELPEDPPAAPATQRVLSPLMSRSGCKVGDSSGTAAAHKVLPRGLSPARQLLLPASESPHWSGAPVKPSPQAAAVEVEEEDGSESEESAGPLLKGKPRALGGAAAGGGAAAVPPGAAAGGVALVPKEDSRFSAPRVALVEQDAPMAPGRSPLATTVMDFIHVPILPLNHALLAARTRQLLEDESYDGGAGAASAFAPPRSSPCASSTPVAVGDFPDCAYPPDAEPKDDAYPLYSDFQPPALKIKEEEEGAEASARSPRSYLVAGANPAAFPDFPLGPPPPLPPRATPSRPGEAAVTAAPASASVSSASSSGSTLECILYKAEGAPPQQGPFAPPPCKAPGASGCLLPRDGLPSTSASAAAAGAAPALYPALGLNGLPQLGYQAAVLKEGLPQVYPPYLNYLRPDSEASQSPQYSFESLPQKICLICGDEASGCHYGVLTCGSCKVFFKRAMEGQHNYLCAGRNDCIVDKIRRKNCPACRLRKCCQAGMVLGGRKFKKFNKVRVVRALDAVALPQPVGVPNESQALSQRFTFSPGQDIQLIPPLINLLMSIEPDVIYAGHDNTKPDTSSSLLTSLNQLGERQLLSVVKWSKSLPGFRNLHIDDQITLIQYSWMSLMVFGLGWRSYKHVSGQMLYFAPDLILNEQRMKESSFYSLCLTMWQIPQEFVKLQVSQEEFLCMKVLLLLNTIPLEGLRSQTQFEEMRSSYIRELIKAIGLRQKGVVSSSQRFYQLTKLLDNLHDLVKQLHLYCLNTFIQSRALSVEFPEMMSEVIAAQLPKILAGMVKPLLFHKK
How it was run: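 Seed PR-UAS-bla HEK 293T cells (2% charcoal-stripped FBS), incubate 6 hr at 37C; add compounds in DMSO, 16 hr at 37C; add LiveBLAzer B/G substrate, 2 hr RT; read fluorescence intensity.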

[3] = molecular target: Progesterone receptor (Homo sapiens) (UniProt P06401); assay: qHTS assay to identify small molecule antagonists of the progesterone receptor (PR) signaling pathway (AID 1346795; active = well fitted inhibition curve with a large enough effect in the signal ratio in the repeat runs, not every such curve was filed as active; the % refers to the signal ratio; note: potency is the fitted concentration of half-maximal effect)
How it was run: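 Screening used a GripTite HEK293T line with PR-responsive UAS-beta-lactamase. Cells were challenged with compound in the presence of 1 nM R5020 final for 16 hr at 37C; B/G FRET substrate, 2 hr room temperature, fluorescence.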

[4] = qHTS assay to identify small molecule antagonists of the progesterone receptor (PR) signaling pathway - cell viability counter screen (AID 1346798); note: nearly all actives have a fitted effect of over 50% in size; note: potency is the fitted concentration of half-maximal effect
How it was run: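 Measures cytotoxicity in parallel with the PR antagonist reporter read: HEK293T PR-UAS-bla cells get compound and R5020 for 16 hr, and remaining viable cells are quantified by CellTiter-Glo luminescence.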

[5] = qHTS assay to identify small molecule antagonists of the TGF-beta/Smad signaling pathway - cell viability counter screen (AID 1346824); note: % is set by controls: 0 for no effect and ±100 for the full control effect; nearly all actives have a fitted effect of over 50% in size
How it was run: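 SBE-bla HEK 293T cells, incubated overnight, then compound plus 0.25 ng/mL TGF-beta1 (stock added) for 5 hr at 37 C. Viability was read in the same wells by CellTiter-Glo luminescence after 30 min at room temperature.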

[6] = qHTS assay to identify small molecule agonists of the TGF-beta/Smad signaling pathway - cell viability counter screen (AID 1346829); note: nearly all actives have a fitted effect of over 45% in size; note: potency is the fitted concentration of half-maximal effect
How it was run: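 In parallel with the Smad reporter read, viability of HEK 293T cells stably carrying SBE-bla is quantified by ATP luminescence following 5 hr compound treatment.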

[7] = qHTS assay to identify small molecule agonists of the TGF-beta/Smad signaling pathway (AID 1346859; active = well fitted activation curve with a large enough effect in the signal ratio in the repeat runs, not every such curve was filed as active; the % refers to the signal ratio; note: series mostly up to about 77 µM; % is set by controls: 0 for no effect and ±100 for the full control effect)
How it was run: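 Beta-lactamase reporter activity downstream of Smad binding elements was measured in stably transfected HEK 293T cells; compounds were incubated for 5 hr, substrate for 2 hr at room temperature.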

[8] = molecular target: Thyrotropin-releasing hormone receptor (Homo sapiens) (UniProt P34981); assay: qHTS assay to identify small molecule antagonists of the thyrotropin-releasing hormone receptor (TRHR) signaling pathway (AID 1346877; active = well fitted inhibition curve with a large enough effect in the repeat runs, not every such curve was filed as active; note: series mostly up to about 51 µM; % is set by controls: 0 for no effect and ±100 for the full control effect)
Thyrotropin-releasing hormone receptor (Homo sapiens), sequence (P34981 whole entry, looked up): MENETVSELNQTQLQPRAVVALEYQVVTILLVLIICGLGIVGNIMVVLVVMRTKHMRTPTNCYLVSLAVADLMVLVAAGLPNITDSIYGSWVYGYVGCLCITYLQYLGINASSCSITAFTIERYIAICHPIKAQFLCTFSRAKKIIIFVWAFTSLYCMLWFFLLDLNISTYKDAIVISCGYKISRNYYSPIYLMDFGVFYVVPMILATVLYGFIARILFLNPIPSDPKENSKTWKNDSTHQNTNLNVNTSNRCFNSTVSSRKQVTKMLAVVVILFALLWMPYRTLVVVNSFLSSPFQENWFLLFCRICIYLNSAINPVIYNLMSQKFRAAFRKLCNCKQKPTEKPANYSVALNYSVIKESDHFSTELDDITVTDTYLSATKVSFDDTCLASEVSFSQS
How it was run: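 Cells (TRHR-HEK293) are plated and kept 18 h at 37 °C/5% CO2. A calcium-sensitive dye is added for 2 h, compound follows for 5 min at room temperature, and TRH is then given at 1 nM final.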

[9] = molecular target: Thyrotropin-releasing hormone receptor (Homo sapiens) (UniProt P34981); assay: qHTS assay to identify small molecule agonists of the thyrotropin-releasing hormone receptor (TRHR) signaling pathway (AID 1346891; calls by dose curve;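 note: HEK293 cells expressing TRHR with calcium dye readout; series mostly up to about 58 µM; % is set by controls: 0 for no effect and ±100 for the full control effect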)
How it was run: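 Overnight-plated (18 h, 37 °C, 5% CO2) TRHR-Hek293 cells; 2 h calcium dye at 37 °C; compound in DMSO; 3-min kinetic fluorescence read.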

[10] = Caspase-3/7 induction in HepG2 cells by small molecules, qHTS assay (AID 1346978); note: nearly all actives have a fitted effect of over 15% in size; note: potency is the fitted concentration of half-maximal effect
How it was run: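 Wild-type HepG2 cells, 2,000/well, settled 5 hr at 37 C and 5% CO2, then compound-treated for 17 hr; caspase-3/7 activity read by luminescent Caspase-Glo 3/7 after 30 min at room temperature.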

[11] = Caspase-3/7 induction in CHO-K1 cells by small molecules, qHTS cell viability counter screen (AID 1346979); note: nearly all actives have a fitted effect of over 35% in size; note: potency is the fitted concentration of half-maximal effect
How it was run: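 Multiplexed with Caspase-Glo 3/7 in CHO-K1 cells, this counter screen added CellTiter-Fluor after 16hr of compound exposure and recorded fluorescence 1hr later.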

[12] = Caspase-3/7 induction in CHO-K1 cells by small molecules, qHTS assay (AID 1346980); note: nearly all actives have a fitted effect of over 15% in size; note: potency is the fitted concentration of half-maximal effect
How it was run: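 Wild-type CHO-K1 cells exposed to compounds for 17hr at 37 C, 5% CO2. Caspase-3/7 activity then measured by Caspase-Glo 3/7 luminescence after 30min at room temperature.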

[13] = Caspase-3/7 induction in HepG2 cells by small molecules, qHTS cell viability counter screen (AID 1346981); note: nearly all actives have a fitted effect of over 30% in size; note: potency is the fitted concentration of half-maximal effect
How it was run: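 Steps: seed 2,000 HepG2 cells per well; incubate 5 hr at 37 C; pin-add compounds in DMSO; incubate 16 hr; add CellTiter-Fluor; after 1 hr at 37 C and 5% CO2, read fluorescence.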

[14] = molecular target: Nuclear receptor subfamily 1 group I member 2 (Homo sapiens) (UniProt O75469); assay: Human pregnane X receptor (PXR) small molecule agonists, qHTS assay (AID 1346982); note: nearly all actives have a fitted effect of over 35% in size; note: potency is the fitted concentration of half-maximal effect; for activation: % is set by controls: 0 for no effect and ±100 for the full control effect
Nuclear receptor subfamily 1 group I member 2 (Homo sapiens), sequence (O75469 whole entry, looked up): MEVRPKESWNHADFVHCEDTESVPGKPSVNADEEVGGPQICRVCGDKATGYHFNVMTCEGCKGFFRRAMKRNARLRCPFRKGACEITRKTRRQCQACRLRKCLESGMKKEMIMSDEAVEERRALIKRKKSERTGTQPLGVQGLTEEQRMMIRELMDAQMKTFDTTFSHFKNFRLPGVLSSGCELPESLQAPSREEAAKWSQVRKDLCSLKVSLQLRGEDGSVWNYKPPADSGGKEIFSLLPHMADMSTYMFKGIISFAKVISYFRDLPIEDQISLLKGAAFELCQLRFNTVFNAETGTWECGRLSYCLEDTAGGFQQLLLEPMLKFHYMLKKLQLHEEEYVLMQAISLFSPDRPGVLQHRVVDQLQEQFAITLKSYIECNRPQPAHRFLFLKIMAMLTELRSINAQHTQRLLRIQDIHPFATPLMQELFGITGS
How it was run: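 Agonist mode qHTS: PXR-Luc HepG2 cells plated 5 hr before DMSO-dissolved compounds were pinned in, cultured 24 hr at 37 C, 5% CO2; ONE-Glo luminescence readout.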

[15] = molecular target: Nuclear receptor subfamily 1 group I member 2 (Rattus norvegicus) (UniProt Q9R1A7); assay: Rat pregnane X receptor (rPXR) activation by small molecules, qHTS assay (AID 1346983); settings: rPXR luciferase reporter cells, One-Glo luminescence, 24 h; stronger effect = higher value; note: % is set by controls: 0 for no effect and ±100 for the full control effect; nearly all actives have a fitted effect of over 20% in size
Nuclear receptor subfamily 1 group I member 2 (Rattus norvegicus), sequence (Q9R1A7 whole entry, looked up): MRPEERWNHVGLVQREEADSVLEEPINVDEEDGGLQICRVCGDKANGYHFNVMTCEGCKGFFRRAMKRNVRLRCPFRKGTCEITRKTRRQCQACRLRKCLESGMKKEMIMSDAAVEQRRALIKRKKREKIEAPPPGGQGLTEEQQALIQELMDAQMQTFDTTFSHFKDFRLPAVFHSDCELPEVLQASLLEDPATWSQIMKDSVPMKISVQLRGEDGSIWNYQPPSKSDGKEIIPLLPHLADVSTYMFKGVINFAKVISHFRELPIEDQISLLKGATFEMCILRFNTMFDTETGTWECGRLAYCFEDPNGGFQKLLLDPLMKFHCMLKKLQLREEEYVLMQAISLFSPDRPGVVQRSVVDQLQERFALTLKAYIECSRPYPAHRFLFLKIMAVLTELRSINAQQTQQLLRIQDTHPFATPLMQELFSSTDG
How it was run: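 Cell-based rPXR activation assay: rPXR cells, 2,000 per well, rested 5hr at 37 C, then exposed to compounds in DMSO for 24 hr at 37 C. Luciferase activity read by One-Glo luminescence after 30 min at room temperature.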

[16] = molecular target: Nuclear receptor subfamily 1 group I member 2 (Homo sapiens) (UniProt O75469); assay: CYP3A4 induction through human pregnane X receptor (PXR) by small molecules, qHTS assay (AID 1346984); note: % is set by controls: 0 for no effect and ±100 for the full control effect; nearly all actives have a fitted effect of over 40% in size
How it was run: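 Steps: seed DPX-2 cells, 5 hr at 37C; pin-transfer compounds; 24 hr at 37C; add Luciferin-IPA (3uM final), 3 hr at 37C; add One-Glo, 30 min RT; read luminescence.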

[17] = molecular target: Nuclear receptor subfamily 1 group I member 2 (Homo sapiens) (UniProt O75469); assay: Human pregnane X receptor (PXR) activation by small molecules, qHTS assay (AID 1346985); note: % is set by controls: 0 for no effect and ±100 for the full control effect; nearly all actives have a fitted effect of over 40% in size
How it was run: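 DPX-2 cells (HepG2 co-transfected with a PXR response element and a CYP3A4-promoter luciferase construct) were seeded at 2,000 per well, rested 5 hr at 37C, then exposed to DMSO-dissolved compounds for 24 hr. Activation was read as luciferase luminescence.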

[18] = molecular target: Acetylcholinesterase (Homo sapiens) (UniProt P22303); assay: Acetylcholinesterase (AChE) small molecule antagonists: colormetric cell-based qHTS assay (AID 1347395; calls by dose curve; note: nearly all actives have a fitted effect of over 30% in size; note: potency is the fitted concentration of half-maximal effect)
Acetylcholinesterase (Homo sapiens), sequence (P22303 whole entry, looked up): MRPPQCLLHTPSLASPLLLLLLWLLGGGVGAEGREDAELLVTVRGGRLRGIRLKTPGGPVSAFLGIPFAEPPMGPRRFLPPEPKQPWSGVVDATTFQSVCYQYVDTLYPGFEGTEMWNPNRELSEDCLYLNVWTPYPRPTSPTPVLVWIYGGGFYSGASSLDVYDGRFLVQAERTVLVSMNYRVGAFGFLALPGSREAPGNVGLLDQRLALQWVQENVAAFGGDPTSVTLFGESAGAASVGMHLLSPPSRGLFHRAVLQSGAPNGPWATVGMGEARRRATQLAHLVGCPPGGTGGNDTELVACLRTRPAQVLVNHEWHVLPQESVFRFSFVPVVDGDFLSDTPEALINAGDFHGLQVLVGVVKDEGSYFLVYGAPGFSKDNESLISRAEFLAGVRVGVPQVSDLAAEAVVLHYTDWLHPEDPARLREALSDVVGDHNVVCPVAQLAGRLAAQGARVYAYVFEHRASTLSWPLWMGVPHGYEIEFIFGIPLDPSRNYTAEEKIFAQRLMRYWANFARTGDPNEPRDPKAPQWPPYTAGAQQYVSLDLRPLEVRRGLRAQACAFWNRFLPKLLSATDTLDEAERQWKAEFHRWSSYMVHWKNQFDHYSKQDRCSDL
How it was run: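 In this cell-based qHTS, attached SH-SY5Y cells were treated with test chemicals for 30 min, after which acetylthiocholine hydrolysis was followed by DTNB colour development over 90 min at 37 C.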

[19] = Human pregnane X receptor (PXR) small molecule agonists, qHTS cell viability counter screen (AID 1346977); note: nearly all actives have a fitted effect of over 50% in size; note: potency is the fitted concentration of half-maximal effect
How it was run: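 After a 5hr pre-incubation, PXR-Luc HepG2 cells received compounds plus positive control in DMSO and were kept 24hr at 37C. Cell viability was quantified by fluorescence from CellTiter-Fluor added for the final hour.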

[20] = qHTS assay to identify small molecule agonists of the progesterone receptor (PR) signaling pathway - cell viability counter screen (AID 1346799; calls by dose curve; note: potency is the fitted concentration of half-maximal effect; nearly all actives have a fitted effect of over 45% in size)
How it was run: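 Using the same plates as the PR reporter screen, HEK293T PR-UAS-bla cells received compounds for 16 hr at 37C and were then lysed with CellTiter-Glo; luminescence was read 30 min later at room temperature.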

CC(C)(C)NCC(O)c1ccccc1Cl (stereo not drawn)
inactive: Potency [1] | Potency [2] | Potency [3] | Potency [4] | Potency [5] | Potency [6] | outcome [7] | Potency [8] | outcome [9] | Potency [10] | Potency [11] | Potency [12] | Potency [13] | Potency [14] | max activation [15] -2.03% | outcome [16] | Potency [17] | Potency [18]

C[Si](Cn1cncn1)(c1ccc(F)cc1)c1ccc(F)cc1
inactive: Potency [1] | Potency [2] | Potency [4] | Potency [5] | Potency [6] | outcome [7] | Potency [8] | outcome [9] | Potency [10] | Potency [12] | Potency [18]
active: Potency [3] 15.4 µM | Potency [14] 31.6 µM and 15.4 µM

O=C(O)c1cc(Cl)ccc1Cl
inactive: Potency [1] | Potency [2] | Potency [3] | Potency [4] | Potency [5] | Potency [6] | outcome [7] | Potency [10] | Potency [11] | Potency [12] | Potency [13] | Potency [14] | Potency [18]

CC(C)CCCCCCCOC(=O)c1ccccc1C(=O)OCCCCCCCC(C)C
inactive: Potency [1] | Potency [2] | Potency [3] | Potency [4] | Potency [5] | Potency [6] | outcome [7] | Potency [8] | outcome [9] | Potency [19] | Potency [10] | Potency [11] | Potency [12] | Potency [13] | Potency [14] | Potency [18]

COC1=CC(=O)O[C@@H](/C=C/c2ccc3c(c2)OCO3)C1
inactive: Potency [1] | Potency [2] | Potency [4] | Potency [5] | Potency [6] | outcome [7] | Potency [8] | outcome [9] | Potency [10] | Potency [11] | Potency [12] | Potency [13] | Potency [14] | Potency [18]

Nc1ccccc1C(=O)OCC(O)CO (stereo not drawn)
inactive: Potency [1] | Potency [2] | Potency [4] | Potency [5] | Potency [6] | outcome [7] | Potency [8] | outcome [9] | Potency [19] | Potency [10] | Potency [11] | Potency [12] | Potency [14] | Potency [18]

CC(C)(C)CC(C)(C)c1ccc(O)cc1
43.6 µM (active) and inactive: Potency [6]
39.9 µM (active) and inactive: Potency [18]
19.3 µM (active) and inactive: Potency [14]
inactive: Potency [1] | Potency [2] | outcome [7] | Potency [8] | outcome [9]
active: Potency [4] 54.5 µM | Potency [20] 48.6 µM | Potency [19] 54.5 µM | Potency [10] 51.4 µM | Potency [11] 50 µM | Potency [12] 51.4 µM | Potency [13] 61.1 µM
